Screening results deposited in PubChem by several laboratories.
Compounds with a hit are over-represented: about 1.9% of the library has one in this group of screens.
HSF-1 act: HSF-1 activators, primary screen, NIH3T3-HGL cells, MG132 stress, luminescence, single point; AID 504408, 2011; 1.7% of 300,000 active; activation, % at 9 µM; NIH3T3-HGL HSF-1 luciferase reporter, 8 h; 100% = twice DMSO control signal;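 active = mean replicate activation of at least 50% with a set share of replicates each reaching 50%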;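 note: 0% = median of the neutral control wells and 100% = twice that signal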
Hsp70 activator: Hsp70 transcriptional activators, primary screen, cell-based, HeLa, Hsp70 promoter luciferase, luminescence, 10 µM. HeLa Hsp70 promoter luciferase reporter; scaled: vehicle 0, proteasome-inhibitor control 100%. activation, % at 10 µM. 0.04% of 200,000 active. AID 1203, 2008;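 active = activation above the mean across all tested compounds plus 3 SD, cutoff set per campaign, cut at about 5.5% in these data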;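 note: 100% = MG132 at 30 µM as the positive control and 0% = DMSO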
TNF death inh: inhibitors of TNF-alpha triggered necroptosis, primary screen, cell-based, Jurkat FADD-/-, single concentration. activation (protection from cell death), % at 10 µM. AID 463075, 2010. Jurkat FADD-/- TNF necroptosis rescue, ATP luminescence, 24 h; 0 = TNF only, 100 = no-TNF cells. 0.068% of 220,000 active;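 active = activation, meaning protection from cell death, of at least 50% relative to plate controls; inactive = activation below 50%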;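 note: necroptosis triggered by 40 ng/mL TNF-alpha added together with compound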
L929 necroptosis: inhibitors of zVAD-triggered necroptosis, primary screen, L929 cells; AID 1377, 2008; viability rescue, % at 10 µM; 0.38% of 220,000 active; L929 zVAD necroptosis rescue, ATP luminescence, 24 h; with zVAD 60 µM;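 active = activation, scaled between plate controls, above about 75%, limit read from the data; inactive = activation under that limit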;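 note: 0% = zVAD with DMSO and 100% = DMSO alone without zVAD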
* hit, by the source's call; nt = no result shown.

SMILES	HSF-1 act	Hsp70 activator	TNF death inh	L929 necroptosis
O=C(O)c1ccc(NS(=O)(=O)c2cc(Cl)ccc2Cl)cc1O	6	0	-2	-1
COc1cc(/C=N/NC(=O)COc2ccc(-n3cnnn3)cc2)ccc1OCC(N)=O	7	nt	0	0
CCOC(=O)CC(=O)CSc1nc2sc(C)cc2c(=O)n1Cc1ccco1	22	0	-2	0
O=C(N/N=C\C=C\c1ccco1)c1cc(-c2ccc3ccccc3c2)n[nH]1	57*	0	3	3
CC1CN(S(=O)(=O)c2ccc(C(=O)Nc3ccc(S(=O)(=O)Nc4nccs4)cc3)cc2)CC(C)O1 (centres undefined)	-3	0	2	1
O=c1c2c3c(sc2[nH]c(=S)n1Cc1ccco1)CCC3	94*	nt	-5	0
COC(=O)CSc1nnnn1-c1ccccc1	9	0	-3	0
Cc1ccc(CNC(=O)[C@H](C)N2C(=O)N3CCc4c([nH]c5ccccc45)[C@@]3(C)C2=O)cc1	97*	nt	nt	nt
Cc1ccc2nc(N3C(=O)C(O)=C(C(=O)c4ccco4)C3c3cccs3)sc2c1 (centres undefined)	66*	1	-1	7
CCC(C)NC(=O)c1ccccc1NC(=O)CN1C(=O)c2ccccc2S1(=O)=O (centres undefined)	12	0	2	0
O=C(NCCSCc1ccco1)Nc1ccc(Cl)cc1	42	0	1	-1
O=C(NCCN1CCN(C(=O)c2ccc(Br)cc2)CC1)c1ccc(Br)cc1	68*	nt	nt	nt
Cc1cc2occ(CC(=O)NCc3cccs3)c2cc1C(C)C	62*	0	2	-1
Cc1nc2ccccc2c(=O)n1/N=C/c1ccc([N+](=O)[O-])o1	-9	nt	-27	-1
CCCCc1ccc(NS(=O)(=O)c2c(C)n(C)c(=O)n(C)c2=O)cc1	64*	nt	nt	nt
S=C(NCc1ccco1)N1CCN(c2ccccc2Cl)CC1	70*	0	-1	2
COc1cc(/C=C2\SC(=S)N(Nc3ncc(C(F)(F)F)cc3Cl)C2=O)ccc1O	72*	0	-10	0
Cc1sc2ncnc(SCC(=O)NC(C)(C)C)c2c1C	-2	0	1	1
CCc1ccc(NC(=O)CN2C(=O)C(=O)N(Cc3ccccc3)C2=O)cc1	9	0	0	2
Cc1sc(NC(=O)c2ccc(Br)s2)c(C(N)=O)c1C	61*	0	4	1
OCCC1CN(Cc2c(O)ccc3ccccc23)CCN1CCc1ccccc1 (centres undefined)	216*	0	-2	2
CC(C)n1c(CSCc2ccc(Cl)cc2Cl)n[nH]c1=S	8	0	0	0
O=C1C=CC(=O)N1c1ccc(Sc2ccc([N+](=O)[O-])cc2)cc1	82*	nt	2	0
Cc1ccc(OCC(=O)O/N=C(\N)c2ccccn2)cc1	57*	0	1	1
Cc1cccc(C)c1NC(=S)N(CCCN1CCOCC1)Cc1cccnc1	0	0	1	0
SMILES	HSF-1 act	Hsp70 activator	TNF death inh	L929 necroptosis
O=C(/C=C/c1ccc(O)c([N+](=O)[O-])c1)c1ccc2ccccc2c1	18	nt	nt	nt
CCCCn1nnc(NC(=O)CC23CC4CC(CC(C4)C2)C3)n1	-2	0	3	2
O=C(Nc1cccc(-c2csc(Nc3cccc(C(F)(F)F)c3)n2)c1)c1ccccc1	-13	nt	5	7
Fc1ccccc1CSc1nnc(-c2cnccn2)n1Cc1ccco1	67*	0	0	-1
O=C(NC1CCCC1)c1cc2cc(Br)ccc2o1	60*	nt	nt	nt
CCCOC1(NC(=O)c2ccccc2)C(C)=CC(=O)C=C1C	-5	0	1	2
O=C(CN1C(=O)S/C(=C\C=C\c2ccccc2)C1=O)Nc1ccccc1C(=O)O	15	nt	3	1
CC(C)Cc1nnc(NC(=O)CCC(=O)N2CCN(c3ccc(F)cc3)CC2)s1	12	nt	nt	nt
CC(C)CC(OC(=O)c1ccc(Cl)nc1)C(=O)NC1CCCC1 (centres undefined)	4	nt	nt	nt
O=C1Nc2ccccc2C1c1ncc(C(F)(F)F)cc1Cl (centres undefined)	9	nt	nt	nt
Cc1ccc(CNC(=O)C(Cc2ccccc2)NS(=O)(=O)c2ccc(Br)s2)cc1 (centres undefined)	-4	0	3	nt
CCCc1cc(C(=O)N2CCCC(Nc3ccc(C)c(C)c3)C2)n(C)n1 (centres undefined)	-6	nt	nt	nt
